PubChem BioAssay (NCI)
About 83,000 compounds went through this panel and 20% of them were active in at least one assay; those are over-represented in the sample as a whole.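 Testing used 96-well plates and a 48-hour single-concentration exposure. Example: -40 means 40% of the starting cells died.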 Unmarked numbers belong to inactive results. Activity calls are given as the source filed them. Rule for the calls: active = growth percent below 10; inactive = the rest.

Columns and labels:
Assay in all cases: NCI-60 one-dose screen, 48 h (100 = growth as untreated, 0 = no growth, -100 = all killed)
Conditions in all cases: 10 µM unless noted
HCT-15 colon = test system: HCT-15 colon
HT29 colon = test system: HT29 colon
SNB-75 CNS = test system: SNB-75 CNS
SNB-19 CNS = test system: SNB-19 CNS
U251 CNS = test system: U251 CNS
PC-3 prostate = test system: PC-3 prostate
SK-MEL-5 melanoma = test system: SK-MEL-5 melanoma
LOX IMVI melanoma = test system: LOX IMVI melanoma
SK-MEL-28 melanoma = test system: SK-MEL-28 melanoma
SK-MEL-2 melanoma = test system: SK-MEL-2 melanoma
EKVX NSCLC = test system: EKVX NSCLC
SN12C renal = test system: SN12C renal
UO-31 renal = test system: UO-31 renal
TK-10 renal = test system: TK-10 renal
ACHN renal = test system: ACHN renal
A498 renal = test system: A498 renal
CCRF-CEM leukemia = test system: CCRF-CEM leukemia
MOLT-4 leukemia = test system: MOLT-4 leukemia
CAKI-1 renal = test system: CAKI-1 renal

| SMILES | growth (HCT-15 colon) | growth (HT29 colon) | growth (SNB-75 CNS) | growth (SNB-19 CNS) | growth (U251 CNS) | growth (PC-3 prostate) | growth (SK-MEL-5 melanoma) | growth (LOX IMVI melanoma) | growth (SK-MEL-28 melanoma) | growth (SK-MEL-2 melanoma) | growth (EKVX NSCLC) | growth (SN12C renal) | growth (UO-31 renal) | growth (TK-10 renal) | growth (ACHN renal) | growth (A498 renal) | growth (CCRF-CEM leukemia) | growth (MOLT-4 leukemia) | growth (CAKI-1 renal) |
| --- | --- | --- | --- | --- | --- | --- | --- | --- | --- | --- | --- | --- | --- | --- | --- | --- | --- | --- | --- |
| Cc1cc(N(CCNc2ccnc3cc(Cl)ccc23)Cc2ccco2)nc(Cl)n1 | 1.35% (active) | -33.4% (active) | -88.7% (active) | 15.4% | -66.5% (active) | -54.4% (active) | -63.4% (active) | -64.8% (active) | -33.4% (active) | -7.16% (active) | 32.2% | -79.2% (active) | -97% (active) | -74.4% (active) | -98.8% (active) | 20.8% | 0.284% (active) | -26.2% (active) | – |
| Fc1ccc2c(c1)c(-c1nc(-c3c[nH]c4ncccc34)cs1)cn2CCCN1CCCCC1 | -8.44% (active) | -38.4% (active) | 64% | 60.1% | 24.9% | 47.9% | -52% (active) | 44% | -68.3% (active) | 106% | 66% | 63.1% | 44.4% | 107% | 71.7% | 77.8% | 8.52% (active) | 12.9% | – |
| Cn1cc(-c2csc(-c3cn(CCNC(=O)OC(C)(C)C)c4ccc(F)cc34)n2)c2cccnc21 | 52.8% | 76.2% | 86.3% | 90.3% | 82.2% | 25.9% | 23.6% | 71.9% | 88.7% | 82.4% | 55.9% | 85.9% | 39.7% | 104% | 69.2% | 91.1% | 33.5% | 31.8% | – |
| Cn1cc(-c2csc(-c3cn(CCNC(=O)OC(C)(C)C)c4ccccc34)n2)c2cccnc21 | 60.1% | 90.9% | 88.5% | 94.3% | 83.1% | 36.9% | 20.1% | 82.4% | 94.3% | 88.2% | 67.9% | 87.8% | 42.7% | 122% | 74.3% | 82.4% | 43.4% | 42.3% | – |
| Cc1cccc(C)c1NC(=O)CSC(=S)N1CCN(CCOCCO)CC1 | 105% | 93.6% | 96.7% | 99% | 104% | 99.7% | 110% | 96% | 105% | 95% | 95% | 105% | 89.7% | 85.8% | 106% | 103% | 107% | 104% | – |
| O=C(/C(=C(\C(=O)c1ccccc1)c1ccccc1)c1ccccc1)c1ccccc1 | 24% | 37.6% | 72.8% | 74% | 47.3% | 30% | 59.5% | 64.6% | 89.8% | 81.5% | 40.5% | 62.5% | 63.3% | 86.8% | 39.5% | – | 16.2% | -7.63% (active) | 57.8% |
| Cn1cc(-c2csc(-c3cn(CCN)c4ccc(F)cc34)n2)c2cccnc21 | 55.9% | 74.7% | 75.7% | 77.7% | 81.4% | 61.3% | 57% | 60.4% | 98.2% | 93.3% | 55.9% | 76% | 58.3% | 121% | 60.9% | 82.4% | 34.3% | 12.1% | – |
